The structures appear in SMILES notation. Active and inactive are the calls of the source.

For 36 compounds, z-score results are on record in PubChem BioAssay.
Also: test concentration not given here.

A short description of the first experiment: JC-1 mitochondrial signal, unstimulated HepG2 cells – cell-based, JC-1 fluorescence, 24 h, 100 nL compound, profiling panel (AID 1167). Conditions: HepG2 mitochondrial potential, higher = more signal.
Consider `O=C1[C@H]2[C@H]3[C@H](O)[C@H](O)CC(=NO[C@@H]4O[C@H](CO)[C@@H](O)[C@H](O)[C@H]4O)[C@H]3CC[C@H]2C(=O)N1c1ccc(F)cc1F`, for which the z-score worked out at 0.419.

`COC(=O)[C@@H]1CC[C@H](C)[C@@H](c2ccc(C)cc2)N1C(=O)c1ccc(C=NOC[C@H]2O[C@H](c3ccccc3)C=C[C@@H]2Oc2ccc(OC)cc2)cc1` came in with a z-score of 2.64.

Take `COC(=O)CC=C[C@@H](C)[C@@H](C=NOC[C@@H](O)COCc1ccco1)OC`: the z-score was -0.327. Still for that read-out and setting: the result for `CC(C)(C)N1C(=O)[C@H]2[C@H]3[C@H](O)[C@H](O)CC(=NOC[C@@H](O)COCc4ccco4)[C@@H]3CC[C@H]2C1=O` reads -1.12. Same read-out and setting: the same measure for `C#CCCCON=C1C[C@@H](O)[C@@H](O)[C@@H]2[C@@H]3C(=O)N(C[C@@H]4CCCO4)C(=O)[C@@H]3CC[C@H]12`: -0.241; for `CCOC(=O)[C@H](CC(C)C)NC(=O)CCC1CC(OC(=O)NCCc2ccc(F)cc2)CC2(CCCC(COC(=O)NCCOC)O2)O1` (some centres undefined): -1.21; for `CCOC(=O)[C@H](Cc1ccccc1)NC(=O)CCC1CC(OC(=O)NCCc2ccc(F)cc2)CC2(CCCC(COC(=O)NCCC(C)C)O2)O1` (some centres undefined): 0.362. The same measure, in the same setting: the result for `CC(C)=CCCC(C)=CCON=C1C[C@@H](O)[C@@H](O)[C@@H]2[C@@H]3C(=O)N(C4CCCCC4)C(=O)[C@@H]3CC[C@H]12` reads -1.47.

A short description of the next experiment: JC-1 mitochondrial signal, unstimulated adipocytes – cell-based, JC-1 fluorescence, 3T3-L1 adipocytes, 24 h, 100 nL compound, profiling panel (AID 1168). Conditions: JC-1 mitochondrial fluorescence, higher = more signal, called active from +8 up or from −8 down.
Turning to `CO[C@H]1COC(=O)CC=C[C@H](C)[C@H](OC)COC(=O)[C@@H](C)NC(=O)CC=C[C@@H]1C`, the z-score is -0.557 (inactive). On the same count and under the same terms, the result for `CCOC(=O)[C@H](Cc1ccccc1)NC(=O)CCC1CC(OC(=O)NCCc2ccc(F)cc2)CC2(CCCC(COC(=O)NCc3cccc(C(F)(F)F)c3)O2)O1` (some centres undefined) reads -0.306 (inactive); that for `CCOC(=O)NN=C1C[C@@H](O)[C@@H](O)[C@@H]2[C@@H]3C(=O)N(c4ccc(F)cc4F)C(=O)[C@@H]3CC[C@H]12`, -0.734 (inactive); that for `C[C@]12CCC3c4ccc(OCC5CO5)cc4CCC3C1CC[C@@H]2O` (some centres undefined), 0.121 (inactive). Still for that read-out and setting: the same measure for `CCOC(=O)CCN1C(=O)[C@H]2[C@H]3[C@H](O)[C@H](O)CC(=NOCC=C(C)CCC=C(C)C)[C@@H]3CC[C@H]2C1=O`: -0.204 (inactive); for `CCOC(=O)[C@H](Cc1ccccc1)NC(=O)CCC1CC(OC(=O)NCc2cccc3ccccc23)CC2(CCCC(COC(=O)NCCOc3ccccc3)O2)O1` (some centres undefined): 0.0327 (inactive). Turning to `CCOC(=O)[C@H](Cc1ccccc1)NC(=O)CCC1CC(OC(=O)NCc2ccc3c(c2)OCO3)CC2(CCCC(COC(=O)NCCc3ccc(Cl)cc3)O2)O1` (some centres undefined), the z-score is 0.361 (inactive). For `O=C(NN=C1C[C@@H](O)[C@@H](O)[C@@H]2[C@@H]3C(=O)N(Cc4ccccc4)C(=O)[C@@H]3CC[C@H]12)OCc1ccccc1`, the z-score is 0.415 (inactive).

`C[C@@H]1CC[C@H]2C(=O)O[C@@H](CN=[N+]=[N-])CN2[C@H]1c1ccc(Br)cc1`: the z-score is -0.62 (inactive).

As to `COC(=O)CC=C[C@@H](C)[C@@H](C=NOC[C@@H](O)[C@H]1O[C@@H]2OC(C)(C)O[C@@H]2[C@H]1O)OC`, the z-score was -0.637 (inactive). Same read-out and setting: the result for `CC(CCN1CCCc2nc(C)c(C)cc21)=NO[C@H](C)c1cn([C@@H]2COC[C@H]2O)nn1` reads 0.707 (inactive). Same read-out and setting: the result for `CC(C)(C)N1C(=O)[C@H]2[C@H]3[C@H](O)[C@H](O)CC(=NNC(=O)OCc4ccccc4)[C@@H]3CC[C@H]2C1=O` reads -0.323 (inactive); that for `COc1cccc([C@H]2Oc3ccc(OC)cc3C(=NO[C@@H](C)c3cc(-c4c(C)cc(C)cc4C)no3)[C@@H]2O)c1`, -2.31 (inactive). On the same count and under the same terms, the same measure for `O=C1C2=CC[C@H]3C(=O)N(C[C@@H]4CCCO4)C(=O)[C@H]3[C@H]2[C@H](O)[C@@H]2O[C@H]12`: 0.465 (inactive); for `CCOC(=O)[C@H](Cc1ccccc1)NC(=O)CCC1CC(OC(=O)NCc2cccc3ccccc23)CC2(CCCC(COC(=O)NCCc3ccc(Cl)cc3)O2)O1` (some centres undefined): 0.237 (inactive); for `COC(=O)[C@H](C)NC(=O)CCC1CC(OC(=O)NCc2cccc3ccccc23)CC2(CCCC(COC(=O)NCc3cccc(C(F)(F)F)c3)O2)O1` (some centres undefined): 0.733 (inactive).

With `COC(=O)[C@H](C)NC(=O)CCC1CC(OC(=O)NCc2cccc3ccccc23)CC2(CCCC(COC(=O)NCCOc3ccccc3)O2)O1` (some centres undefined), the z-score was -0.198 (inactive). The same measure, in the same setting: the same measure for `CCOC(=O)CCN1C(=O)[C@H]2[C@H]3[C@H](O)[C@H](O)CC(=O)[C@@H]3CC[C@H]2C1=O`: -0.368 (inactive); for `C#CCCCON=C1[C@H]2CCn3c(=O)n(Cc4cc5c(cc4Cl)OCO5)c(=O)n3[C@H]2[C@H](O)[C@@H]2O[C@H]12`: -1.1 (inactive). The same measure, in the same setting: the result for `COC(=O)[C@H](C)NC(=O)CCC1CC(OC(=O)NCCc2ccc(F)cc2)CC2(CCCC(COC(=O)NCCc3ccccc3OC)O2)O1` (some centres undefined) reads 0.766 (inactive); that for `CCOC(=O)[C@H](Cc1ccccc1)NC(=O)CCC1CC(OC(=O)NCc2ccc3c(c2)OCO3)CC2(CCCC(COC(=O)NCCOc3ccccc3)O2)O1` (some centres undefined), 0.808 (inactive); that for `CCOC(=O)CCN1C(=O)[C@H]2[C@H]3[C@H](O)[C@H](O)CC(=NNC(=O)OCC)[C@H]3CC[C@H]2C1=O`, -1.19 (inactive). In the case of `CCN1C(=O)[C@H]2[C@H]3[C@H](O)[C@H](O)CC(=NOCC[C@@H]4C=C[C@H](OC(C)=O)[C@@H](COC(C)=O)O4)[C@@H]3CC[C@H]2C1=O`, the z-score is -0.132 (inactive).

Consider `O=C1C2=CC[C@H]3C(=O)N(c4ccc(F)cc4F)C(=O)[C@H]3[C@H]2[C@H](O)[C@@H]2O[C@H]12`, for which the z-score is -0.191 (inactive).

For `COc1ccc(O[C@H]2C=C[C@@H](c3ccccc3)O[C@@H]2COC(=O)CCC(C)=NOC[C@@H](O)COCc2ccco2)cc1`, the z-score is 0.0665 (inactive). The same measure, in the same setting: the same measure for `O=C1C[C@@H](O)[C@@H](O)[C@@H]2[C@@H]3C(=O)N(C4CCCCC4)C(=O)[C@@H]3CC[C@@H]12`: -0.907 (inactive); for `CC(CCC(=O)OC[C@H]1O[C@H](C#Cc2ccccc2)C=C[C@@H]1Oc1ccc(C)cc1)=NOC[C@@H](C)[C@H](OCc1ccccc1)C(C)C`: -1.77 (inactive); for `CC(C)CON=C1C[C@@H](O)[C@@H](O)[C@@H]2[C@@H]3C(=O)N([C@@H](C)c4ccccc4)C(=O)[C@@H]3CC[C@@H]12`: -0.72 (inactive). The same measure, in the same setting: the same measure for `O=C1[C@H]2[C@H]3[C@H](O)[C@H](O)CC(=NO[C@@H]4O[C@H](CO)[C@@H](O)[C@H](O)[C@H]4O)[C@H]3CC[C@H]2C(=O)N1c1ccc(F)cc1F`: -0.35 (inactive).

Take `COC(=O)[C@@H]1CC[C@H](C)[C@@H](c2ccc(C)cc2)N1C(=O)c1ccc(C=NOC[C@H]2O[C@H](c3ccccc3)C=C[C@@H]2Oc2ccc(OC)cc2)cc1`: the z-score was -2.02 (inactive). Regarding `COC(=O)CC=C[C@@H](C)[C@@H](C=NOC[C@@H](O)COCc1ccco1)OC`, the z-score was 0.499 (inactive).

Turning to `CC(C)(C)N1C(=O)[C@H]2[C@H]3[C@H](O)[C@H](O)CC(=NOC[C@@H](O)COCc4ccco4)[C@@H]3CC[C@H]2C1=O`, the z-score is -0.243 (inactive). The same measure, in the same setting: the result for `C#CCCCON=C1C[C@@H](O)[C@@H](O)[C@@H]2[C@@H]3C(=O)N(C[C@@H]4CCCO4)C(=O)[C@@H]3CC[C@H]12` reads -0.792 (inactive). Same read-out and setting: the same measure for `CCOC(=O)[C@H](CC(C)C)NC(=O)CCC1CC(OC(=O)NCCc2ccc(F)cc2)CC2(CCCC(COC(=O)NCCOC)O2)O1` (some centres undefined): -0.459 (inactive). The same measure, in the same setting: the same measure for `CCOC(=O)[C@H](Cc1ccccc1)NC(=O)CCC1CC(OC(=O)NCCc2ccc(F)cc2)CC2(CCCC(COC(=O)NCCC(C)C)O2)O1` (some centres undefined): 0.232 (inactive); for `CC(C)=CCCC(C)=CCON=C1C[C@@H](O)[C@@H](O)[C@@H]2[C@@H]3C(=O)N(C4CCCCC4)C(=O)[C@@H]3CC[C@H]12`: -0.444 (inactive).
